Measurements reported in PubChem BioAssay (NCATS).
Inconclusive results are not listed. Entries that show only a call come without a potency. Active and inactive are the calls of the source. The call rests on the fitted dose curve; in most records, active means well fitted inhibition curve with a large enough effect; inconclusive means small, poorly fitted or top-dose-only effect; inactive means flat fitted curve, though single readings scatter.

Key:
Test in all cases: qHTS profiling for inhibitors of Plasmodium falciparum proliferation (AID 504749); further: nearly all actives have a fitted effect of over 60% in size
Settings in all cases: P. falciparum in erythrocytes, SYBR Green DNA, 72 h; series mostly up to 28.7 µM
CP262 = system: CP262
How it was run: (§1)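 SYBR Green fluorescence of parasite DNA, read after lysis and overnight dark incubation, measured growth over 72 h in erythrocyte culture at 0.3% parasitemia and 2.5% hematocrit. Data normalised to DMSO and 0.29 uM artemisinin, with plate-drift correction.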

CP265 = system: CP265
How it was run: as §1

CP266 = system: CP266
How it was run: as §1

CP268 = system: CP268
How it was run: as §1

CP269 = system: CP269
How it was run: as §1

CP286 = system: CP286
How it was run: as §1

CP291 = system: CP291
How it was run: as §1

CP297 = system: CP297
How it was run: as §1

CP305 = system: CP305
How it was run: as §1

CP315 = system: CP315
How it was run: as §1
Potency means the concentration at half of the fitted maximal effect.

Structure (SMILES): C#CC1(O)CCC2C3CCC4=CC(=O)CCC4(C)C3CCC21C (stereo unspecified)
- Potency (CP262): inactive
- Potency (CP265): inactive
- outcome (CP266): inactive
- Potency (CP268): inactive
- Potency (CP269): inactive
- Potency (CP286): inactive
- Potency (CP291): inactive
- Potency (CP297): inactive
- Potency (CP305): inactive
- Potency (CP315): inactive

Structure (SMILES): NC(=O)CN1CC(O)CC1=O (stereo unspecified)
- Potency (CP262): inactive
- Potency (CP265): inactive
- outcome (CP266): inactive
- Potency (CP268): inactive
- Potency (CP269): inactive
- Potency (CP286): inactive
- Potency (CP291): inactive
- Potency (CP297): inactive
- Potency (CP305): inactive
- Potency (CP315): inactive

Structure (SMILES): NC1=NC(=O)N2CC12 (stereo unspecified)
- outcome (CP266): inactive
- Potency (CP297): inactive
- Potency (CP315): inactive

Structure (SMILES): Cc1cc(O)ccc1Cl
- Potency (CP262): inactive
- Potency (CP265): inactive
- outcome (CP266): inactive
- Potency (CP268): inactive
- Potency (CP269): inactive
- Potency (CP286): inactive
- Potency (CP291): inactive
- Potency (CP297): inactive
- Potency (CP305): inactive
- Potency (CP315): inactive

Structure (SMILES): COC(=O)c1cncn1C(C)c1ccccc1 (stereo unspecified)
- Potency (CP262): inactive
- outcome (CP266): inactive
- Potency (CP268): inactive
- Potency (CP269): inactive
- Potency (CP291): inactive
- Potency (CP297): inactive
- Potency (CP305): inactive
- Potency (CP315): inactive

Structure (SMILES): CC(=O)[O][Hg][c]1ccccc1
- Potency (CP265): 8.91 µM (active)
- Potency (CP268): 4.78 µM (active)
- Potency (CP269): 4.78 µM (active)
- Potency (CP286): 3.55 µM (active)
- Potency (CP291): 4.26 µM (active)
- Potency (CP297): 13.5 µM (active)
- Potency (CP305): 4.26 µM (active)

Structure (SMILES): CN[C@@H]1C[C@@H](c2ccc(Cl)c(Cl)c2)c2ccccc21
- Potency (CP286): 12.6 µM (active)
- Potency (CP297): inactive
- Potency (CP315): inactive

Structure (SMILES): CCCCc1ccc(C(=O)O)nc1
- Potency (CP262): inactive
- Potency (CP265): inactive
- outcome (CP266): inactive
- Potency (CP268): inactive
- Potency (CP269): inactive
- Potency (CP286): inactive
- Potency (CP291): inactive
- Potency (CP297): inactive
- Potency (CP305): inactive
- Potency (CP315): inactive

Structure (SMILES): Cc1ccc(Cl)c(O)c1
- Potency (CP262): inactive
- Potency (CP265): inactive
- outcome (CP266): inactive
- Potency (CP268): inactive
- Potency (CP269): inactive
- Potency (CP286): inactive
- Potency (CP291): inactive
- Potency (CP297): inactive
- Potency (CP305): inactive
- Potency (CP315): inactive

Structure (SMILES): CC[N+]1(CCOC(=O)C(O)(c2ccccc2)c2ccccc2)CCCCC1
- Potency (CP262): inactive
- Potency (CP265): inactive
- outcome (CP266): inactive
- Potency (CP268): inactive
- Potency (CP269): inactive
- Potency (CP286): inactive
- Potency (CP291): inactive
- Potency (CP297): inactive
- Potency (CP305): inactive
- Potency (CP315): inactive

Structure (SMILES): CCCCCCCCCCCCCCCC[N+](C)(C)C
- Potency (CP265): 11.2 µM (active)
- Potency (CP268): 13.5 µM (active)
- Potency (CP286): 5.01 µM (active)
- Potency (CP291): 13.5 µM (active)
- Potency (CP297): 13.5 µM (active)

Structure (SMILES): CC(=O)OCC1=C(C(=O)O)N2C(=O)[C@@H](N)[C@@H]2SC1
- Potency (CP262): inactive
- outcome (CP266): inactive
- Potency (CP268): inactive
- Potency (CP269): inactive
- Potency (CP286): inactive
- Potency (CP291): inactive
- Potency (CP297): inactive
- Potency (CP305): inactive
- Potency (CP315): inactive

Structure (SMILES): C[C@]12CCC(=O)C(O)=C1CC[C@@H]1[C@H]3CCC(=O)[C@@]3(C)CC[C@@H]12
- Potency (CP262): inactive
- outcome (CP266): inactive
- Potency (CP268): inactive
- Potency (CP269): inactive
- Potency (CP286): inactive
- Potency (CP291): inactive
- Potency (CP297): inactive
- Potency (CP305): inactive
- Potency (CP315): inactive

Structure (SMILES): COC(C)(C)CCCC(C)C/C=C/C(C)=C/C(=O)OC(C)C (stereo unspecified)
- Potency (CP262): inactive
- Potency (CP265): 11.2 µM (active)
- Potency (CP315): inactive

Structure (SMILES): C=CCN1CC[C@]23CCCCC2[C@H]1Cc1ccc(O)cc13 (stereo partly specified)
- Potency (CP262): inactive
- Potency (CP265): inactive
- outcome (CP266): inactive
- Potency (CP268): inactive
- Potency (CP269): inactive
- Potency (CP286): inactive
- Potency (CP291): inactive
- Potency (CP297): inactive
- Potency (CP305): inactive
- Potency (CP315): inactive

Structure (SMILES): c1ccc(C2(c3ccccc3)CC2C2=NCCN2)cc1 (stereo unspecified)
- Potency (CP262): inactive
- Potency (CP265): inactive
- Potency (CP268): inactive
- Potency (CP269): inactive
- Potency (CP291): inactive
- Potency (CP297): inactive
- Potency (CP305): inactive
- Potency (CP315): inactive

Structure (SMILES): COC(=O)[C@@H](N)CCCN=C(N)N[N+](=O)[O-]
- Potency (CP262): inactive
- Potency (CP265): inactive
- outcome (CP266): inactive
- Potency (CP268): inactive
- Potency (CP269): inactive
- Potency (CP286): inactive
- Potency (CP291): inactive
- Potency (CP297): inactive
- Potency (CP305): inactive
- Potency (CP315): inactive

Structure (SMILES): O=[N+]([O-])c1ccc([As](=O)(O)O)cc1
- Potency (CP262): 8.49 µM (active)
- Potency (CP265): 10 µM (active)
- Potency (CP268): 13.5 µM (active)
- Potency (CP269): 6.01 µM (active)
- Potency (CP286): 7.94 µM (active)
- Potency (CP291): 8.49 µM (active)
- Potency (CP297): 10.7 µM (active)
- Potency (CP305): 7.57 µM (active)
- Potency (CP315): 12 µM (active)

Structure (SMILES): CN(C)[C@@H]1C(=O)C(C(N)=O)=C(O)[C@@]2(O)C(=O)C3=C(O)c4c(O)cccc4[C@@](C)(O)[C@H]3[C@H](O)[C@@H]12
- Potency (CP265): inactive
- outcome (CP266): inactive
- Potency (CP268): inactive
- Potency (CP269): inactive
- Potency (CP291): inactive
- Potency (CP305): inactive
- Potency (CP315): inactive

Structure (SMILES): C1CCC(NC2CCCCC2)CC1
- Potency (CP262): inactive
- Potency (CP265): inactive
- outcome (CP266): inactive
- Potency (CP268): inactive
- Potency (CP269): inactive
- Potency (CP286): inactive
- Potency (CP291): inactive
- Potency (CP297): inactive
- Potency (CP305): inactive
- Potency (CP315): inactive

Structure (SMILES): CCCN1CCC[C@H](c2cccc(O)c2)C1
- Potency (CP262): inactive
- Potency (CP265): inactive
- outcome (CP266): inactive
- Potency (CP268): inactive
- Potency (CP269): inactive
- Potency (CP286): inactive
- Potency (CP291): inactive
- Potency (CP305): inactive
- Potency (CP315): inactive

Structure (SMILES): CCCCCCCCCC(CC)c1ccc(S(=O)(=O)O)cc1 (stereo unspecified)
- Potency (CP262): inactive
- Potency (CP265): inactive
- Potency (CP268): inactive
- Potency (CP269): inactive
- Potency (CP286): inactive
- Potency (CP291): inactive
- Potency (CP297): inactive
- Potency (CP305): inactive
- Potency (CP315): inactive

Structure (SMILES): CC(C)NC(C)Cc1ccc(I)cc1 (stereo unspecified)
- Potency (CP262): inactive
- Potency (CP265): inactive
- outcome (CP266): inactive
- Potency (CP269): inactive
- Potency (CP286): inactive
- Potency (CP291): inactive
- Potency (CP305): inactive
- Potency (CP315): inactive

Structure (SMILES): O=C(O)C(Cl)Cl
- Potency (CP262): inactive
- Potency (CP265): inactive
- outcome (CP266): inactive
- Potency (CP268): inactive
- Potency (CP269): inactive
- Potency (CP286): inactive
- Potency (CP291): inactive
- Potency (CP297): inactive
- Potency (CP305): inactive
- Potency (CP315): inactive

Structure (SMILES): O=C(O)COc1ccccc1
- Potency (CP262): inactive
- Potency (CP265): inactive
- outcome (CP266): inactive
- Potency (CP268): inactive
- Potency (CP269): inactive
- Potency (CP286): inactive
- Potency (CP291): inactive
- Potency (CP297): inactive
- Potency (CP305): inactive
- Potency (CP315): inactive

Structure (SMILES): CN1C2CCC1CC(OC(=O)c1cc(Cl)cc(Cl)c1)C2 (stereo unspecified)
- Potency (CP262): inactive
- Potency (CP265): inactive
- outcome (CP266): inactive
- Potency (CP268): inactive
- Potency (CP269): inactive
- Potency (CP286): inactive
- Potency (CP291): inactive
- Potency (CP305): inactive
- Potency (CP315): inactive
